SMN2 splice enh: enhancers of SMN2 splice variant expression | HEK293 SMN2-luciferase splicing reporter, luminescence, 30-36 h | Potency, µM (top dose mostly 46.1 µM), hits mostly activators | hit rate 2.8% among 210,000 | AID 1458; also: nearly all actives have a fitted effect of over 55% in size
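HEK293 cells carry an SMN2 […]–luciferase reporter in which exon 7 inclusion puts luciferase in frame. Cells were plated 10-12 h before compound addition, then incubated 30-36 h at 37C. ONE-Glo luminescence was read; sodium butyrate at 4.5 mM final served as control.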
p53 reactivator: mutant p53 re-activation in reporter cells | hit rate 0.063% among 320,000 | Potency, µM (top dose mostly 92.2 µM), actives largely listed as activators | H1299 p53-A138V BP100-luciferase reporter, luminescence, 24 h; also: nearly all actives have a fitted effect of over 45% in size
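p53-null H1299 cells stably carrying temperature-sensitive p53-A138V and a BP100-luciferase reporter were pinned with compounds (4-point, 1:5 series) and held 24 hrs at 37 deg C. Luminescence was read 10 min after detection reagent.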
NPC1 promoter act: activators of NPC1 promoter; hit rate 2.4% among 320,000; AID 485313; Huh7 NPC1 promoter luciferase reporter, 24 h; Potency, µM (highest dose often 9.22 µM), actives largely listed as activators; also: nearly all actives have a fitted effect of over 60% in size
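Quantitative HTS used a cell-based reporter: Huh7 cells stably bearing the NPC1 promoter upstream of luciferase were treated with compounds for 24 h, and promoter activation was read as luminescence.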
Rab9 prom act: activators of Rab9 promoter | Huh7 Rab9 promoter-luciferase reporter, luminescence, 24 h | Potency, µM (top dose mostly 9.22 µM), most hits filed as activators | hit rate 2.8% among 320,000 | AID 485297; also: nearly all actives have a fitted effect of over 60% in size
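Stable Rab9-luc Huh7, 1500 cells/well, 2 h settle; cmpd in DMSO, 24 h, 37 °C/5% CO2; luciferase reagent 10 min RT; luminescence.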
FLuc modulator: firefly luciferase modulation, counter-screen for miR-21 project. P08659. purified FLuc, Km substrates, luminescence inhibition. Potency, µM (titrated, usually from 57.5 µM), most hits filed as inhibitors. hit rate 6.9% among 360,000. AID 588342; also: nearly all actives have a fitted effect of over 55% in size
Target sequence (P08659 whole entry, looked up): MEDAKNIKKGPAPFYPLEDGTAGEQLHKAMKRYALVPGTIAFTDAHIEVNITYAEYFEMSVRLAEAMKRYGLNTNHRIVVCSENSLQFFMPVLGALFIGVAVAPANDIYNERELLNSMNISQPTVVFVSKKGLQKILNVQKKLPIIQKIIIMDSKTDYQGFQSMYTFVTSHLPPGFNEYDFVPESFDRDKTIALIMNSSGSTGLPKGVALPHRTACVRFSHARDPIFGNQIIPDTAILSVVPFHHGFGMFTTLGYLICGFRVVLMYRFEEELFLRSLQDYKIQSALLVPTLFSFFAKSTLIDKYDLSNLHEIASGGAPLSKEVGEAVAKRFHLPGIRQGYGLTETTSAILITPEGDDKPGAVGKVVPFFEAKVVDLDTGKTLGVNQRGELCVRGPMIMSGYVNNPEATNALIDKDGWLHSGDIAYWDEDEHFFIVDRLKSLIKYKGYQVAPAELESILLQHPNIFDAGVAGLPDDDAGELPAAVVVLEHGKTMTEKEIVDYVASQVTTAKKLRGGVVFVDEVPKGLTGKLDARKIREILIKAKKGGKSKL
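Purified P. pyralis luciferase, 10 nM final, with Km-level 10 uM D-luciferin and 10 uM ATP in 50 mM Tris acetate pH 7.5, 10 mM Mg acetate, 0.01% Tween-20, 0.05% BSA; 6-point qHTS titration about 60 µM downward; luminescence read.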
ELG1 genotoxic: induces genotoxicity in HEK293T cells with luciferase-tagged ELG1; Potency, µM (highest dose often 46 µM), most hits filed as activators; HEK293T ELG1-luciferase reporter, luminescence, 16 h; hit rate 1.3% among 330,000; also: nearly all actives have a fitted effect of over 60% in size
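16 hr compound incubation (37 °C, 5% CO2) of HEK293T cells carrying luciferase-tagged ELG1; luciferase then measured by ONE-Glo luminescence after 30 min at RT.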
Numbers stand for hits; . = inactive; ? = inconclusive; / = no result shown; [ ] = dose if it differs, or a comment. Only some compounds are listed: those with a hit (about 7.4% of all), similar ones and a draw of the others. Calls follow the shape of the dose curve; as a rule, active = well fitted curve in the direction sought with a large enough effect; inconclusive = small, poorly fitted or top-dose-only effect, or another doubt; inactive = no such curve, though single readings can be large; an effect the other way counts as inactive or inconclusive.

SMILES	SMN2 splice enh	p53 reactivator	NPC1 promoter act	Rab9 prom act	FLuc modulator	ELG1 genotoxic
COc1ccc(-n2nnnc2SCc2nc3ccccc3s2)cc1	.	?	.	?	11µM	16µM
O=C(NCc1cccnc1)c1cccc(OC2CCN(Cc3ccc(CO)o3)CC2)c1	/	.	.	.	.	.
CCC(C)C(=O)Nc1nnc(-c2cccs2)s1 (stereo not given)	.	?	?	3.5µM	?	?
Fc1ccc(Nc2nc(-c3ccncc3)cs2)cc1	?	.	?	?	?	.
C=C[C@@]1(C)CC[C@H](O)[C@H]2C(=O)CCC[C@@H]21	.	/	/	/	/	/
COc1ccc2nc(N3CCC(C)CC3)c(C#N)cc2c1	20µM	.	?	3.98µM	10.7µM	?
O=C(NC(=O)c1ccccc1)NC1(C(F)(F)F)OCCO1	16µM	?	2.5µM	4µM	11µM	?
O=C(CNC(=O)c1ccc2c(c1)OCCO2)N/N=C/c1ccc(Cl)cc1	.	.	.	.	?	.
O=C(COc1cc(Cl)c(Cl)cc1Cl)Nc1ccncc1	.	.	.	.	.	.
N#Cc1c(NC(=O)CSc2ncn[nH]2)sc2c1CCCC2	.	.	.	.	8.5µM	.
Cn1c(=O)n(C)c2cc(N3CCOCC3)c(NS(=O)(=O)c3ccc(C(C)(C)C)cc3)cc21	.	/	/	/	.	/
C=CC(C)(C)c1cc2cc3ccoc3cc2oc1=O	.	.	.	.	21.3µM	.
CC(C)OC(=O)CC(=O)CSc1nc2c(cc1C#N)CCCC2	.	/	/	/	13.5µM	/
COc1cccc(-c2nc(CS(=O)(=O)c3ccccc3)no2)c1	11µM	.	2.8µM	3.2µM	12µM	?
COc1ccc(C(=O)Nc2ccccc2C(=O)NC(Cc2ccc(O)cc2)C(=O)NNC(=O)c2ccccc2)cc1 (stereo not given)	.	.	.	.	4.8µM	.
CCCC(=O)Nc1nc2ccc(NC(=O)c3ccc(Br)o3)cc2s1	?	.	.	.	.	.
CC(C)c1ccc(/C=N/NC(=O)c2cccc(Cl)c2)cc1	16µM	?	2.8µM	2.8µM	2.7µM	21µM
O=[N+]([O-])c1ccc(/C=C/c2nc3ccc([N+](=O)[O-])cc3[nH]2)cc1	/	.	.	.	?	.
Cc1[nH]c(C)c(CN(C)C)c1CN(C)C	.[9.22 µM]	/	/	/	/	/
FC(F)C(F)(F)C1=CC(c2cccs2)=NCCN1	0.708µM	.	.	.	.	.
C=CCNC(=S)Nc1sc2c(c1C#N)CCCC2	.	.	.	.	21µM	.
Nc1nc(COc2ccc3ccccc3c2)cs1	.	/	/	/	12µM	/
COc1ccc(CNC(=O)C2CCN(c3nnc(-n4cccc4CNc4ccc(C)cc4)s3)CC2)c(OC)c1	.	/	/	/	.	/
N#Cc1ccc(CSc2nnc(-c3ccc(Br)cc3)o2)cc1	.	/	/	/	.	/
CCN(CC)c1ccc(/C=C2/C(=O)c3ccc(C(=O)O)cc3C2=O)cc1	.	?	.	.	0.48µM	?
SMILES	SMN2 splice enh	p53 reactivator	NPC1 promoter act	Rab9 prom act	FLuc modulator	ELG1 genotoxic
COc1ccc2nc(NC(=O)CSc3nnc(C)n3N)sc2c1	/	.	1.58µM	0.501µM	3.01µM	7.3µM
O=C(N/N=C/c1cccc(Oc2ccccc2)c1)c1ccc(O)cc1O	/	.	.	.	17µM	.
CSc1nnc(-c2ccccc2N=Cc2c(C)[nH]n(-c3ccccc3)c2=O)c(=O)[nH]1	.	.	.	.	.	.
CCCCN(C)C(=O)c1cc2cc3ccc(OC)cc3nc2o1	/	.	4µM	3.5µM	3.8µM	?
c1ccc(-n2c(-c3cccs3)nc3nc4ccccc4nc32)cc1	.	.	.	.	.	.
CCn1c2c(c(=O)n3ncc(C(=O)Nc4ccc(F)cc4Cl)c13)CN(Cc1ccc(OC)cc1)CC2	/	/	/	/	.	/
Cc1ccccc1OCCn1c(=O)oc2ccccc21	.	.	.	.	.	.
CC(=O)N/C(N)=N/c1nc2cc(C)ccc2o1	/	.	1.41µM	0.794µM	5.36µM	9.2µM
O=C(N/N=C/c1ccc(Sc2ccccn2)o1)c1cc2ccccc2cc1O	?	?	.	.	15.1µM	.
C=CCSc1nc2sc3c(c2c(=O)[nH]1)CC(C)(CC)OC3 (stereo not given)	/	.	.	.	.	.
CCc1ccccc1NC(=O)C(Cc1ccccc1)c1nn[nH]n1 (stereo not given)	/	.	.	.	.	.
